# Experimental data taken from PubChem BioAssay.
# The source made the active and inactive calls.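 How the source made its calls, unless noted: active means hit in primary screen, with calcium signal over 5 SD above buffer well mean in both duplicates; inactive means the rest.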
# Test: nonspecific calcium rise without TRPC4 – cell-based, HEK293 mu-opioid receptor line, counter-screen for TRPC4 activator project, confirmation (AID 449723);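 further: counter screen cells carry the mu-opioid receptor alone and lack TRPC4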
# Details: HEK293 mu-opioid cells, Fluo-4 calcium fluorescence, at 10 µM; hits give high values
SMILES,activation,outcome
O=C1/C(=C\c2cc(Cl)c(O)c(Cl)c2)SC(=S)N1Cc1ccccc1,248% (active),
COc1ccc(C(=O)NC(=S)NNC(=O)c2c(-c3ccccc3)noc2C)cc1,28.5% (active),
O=C(c1sc2ccccc2c1Cl)N(Cc1ccco1)C1CCS(=O)(=O)C1 (stereo not given),,inactive
Cc1cc(-c2ccc(C)c(S(=O)(=O)NCCCN(Cc3ccccc3)C(C)C)c2)on1,,inactive
CCc1nc(NCCc2ccccn2)c2nnn(Cc3ccccc3F)c2n1,,inactive
CN(C)CCCN(C(=O)c1ccc(S(=O)(=O)N2CCCc3ccccc32)cc1)c1nc2ccc(F)cc2s1,14.7% (active),
CSCCC(NS(=O)(=O)c1ccc2c(c1)c(=O)n(C)c(=O)n2C)C(=O)NC1CCN(Cc2ccccc2)CC1 (stereo not given),,inactive
CCC1(c2ccc(F)cc2)NC(=O)N(CC(=O)c2cc(C)n(C3CC3)c2C)C1=O (stereo not given),13.8% (active),
CN(C)CCCN(C(=O)c1ccc(C(=O)c2ccccc2)cc1)c1nc2ccc(F)cc2s1,,inactive
Cc1ccc(-n2cc(CNCC3CC(=O)N(C4CC4)C3)c(-c3cccc(C)c3)n2)cc1 (stereo not given),,inactive
CC1CCCN(CCCNC(=O)c2ccc3c(c2)N(Cc2ccccc2F)C(=O)c2ccccc2S3(=O)=O)C1 (stereo not given),,inactive
Cc1nc(/N=C(\N)NC(=O)NC2CCCCC2)nc2ccccc12,,inactive
COc1ccc(C(CNC(=O)c2cccc(NS(=O)(=O)c3ccc(C)c(F)c3)c2)N(C)C)cc1 (stereo not given),,inactive
CCN1CCN(c2ccc(S(=O)(=O)N3CCCCC3)cc2NC(=O)COc2ccccc2)CC1,,inactive
CCCN(CCC)CCCNC(=O)C1CCN(S(=O)(=O)c2cccc3nsnc23)CC1,,inactive
c1ccc(Nc2nc(Nc3ccccc3)nc(N3CCNCC3)n2)cc1,,inactive
CN(C)C(CNc1ncnc2sc3c(c12)CCCC3)c1ccco1 (stereo not given),,inactive
CC(=O)Nc1ccc(CN2CCCC(C(=O)c3cccc(C(F)(F)F)c3)C2)cc1 (stereo not given),,inactive
NCCCn1c(C(=O)c2cc(Cl)c(N)c(Cl)c2)c2ccccc2[n+]1[O-],,inactive
CCN1CCN(c2c(Cl)cccc2NC(=O)c2ccc3nsnc3c2)CC1,,inactive

SMILES,activation,outcome
COc1ccc(-c2cc(C(=O)NCC(c3ccccc3)N(C)C)c3ccccc3n2)cc1OC (stereo not given),,inactive
O=C(c1sc2ccccc2c1Cl)N(Cc1cccs1)C1CCS(=O)(=O)C1 (stereo not given),,inactive
O=S(=O)(c1ccccc1)c1nnn2c1nc(NC1CCN(Cc3ccccc3)CC1)c1cc(Cl)ccc12,,inactive
CCCc1c(O)nc(SCCN(CCC)CCC)[nH]c1=O,,inactive
O=C(CCc1ccccc1)NNC(=S)NC(=O)c1ccc(Cl)cc1,28.6% (active),
CCCCN(C)CCCNC(=O)CN1N=C(c2ccc(Cl)cc2)CCC1=O,,inactive
CC1(C)CC(=O)c2cc(C(=O)NCc3ccco3)c(=O)n(-c3ccc(Cl)cc3)c2C1,,inactive
CCOC(=O)C1CCCN(C(c2ccccn2)c2c(C)[nH]c3ccccc23)C1 (stereo not given),,inactive
O=C(Nc1nnc(-c2ccccc2Cl)o1)c1nc2ccccc2s1,30.2% (active),
CCCCC(c1nnnn1CC1CCCO1)N1CCN(c2nc3ccccc3s2)CC1 (stereo not given),,inactive
c1ccc2c(c1)CCN(c1ncnc3c1[nH]c1ccccc13)C2,,inactive
COc1ccc(C(CNCC(=O)Nc2ccccc2F)N(C)C)cc1 (stereo not given),,inactive
O=S(=O)(c1ccc(Cl)cc1)N1CCN2CCCC2C1 (stereo not given),,inactive
COc1cc(OC)c(CN2CCC(Cc3ccccc3)CC2)cc1Br,,inactive
CCOC(=O)C1(CCOc2ccccc2)CCN(Cc2ccc(NC(C)=O)cc2)CC1,,inactive
O=C(C1CCCN(Cc2ccccc2)C1)N1CCc2ccccc2C1 (stereo not given),,inactive
Cc1csc2c(N3CCN(C(=S)Nc4ccc(F)cc4F)CC3)ncnc12,,inactive
Cc1ccc(C2(O)CN(c3ccccc3C)C3=[N+]2CCS3)cc1 (stereo not given),,inactive
CCn1cc(CN2CCCC(C(=O)Nc3ccc(-c4nc5ccccc5[nH]4)cc3)C2)c(C)n1 (stereo not given),,inactive
CN(C)C(CNC(=S)Nc1cccc(Cl)c1)c1cccnc1 (stereo not given),,inactive

# Test: nonspecific potentiation of DAMGO calcium response – cell-based, HEK293 mu-opioid receptor line, counter-screen for TRPC4 allosteric potentiator project, confirmation (AID 449724;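 active means calcium signal rise more than 3 SD above the low-dose agonist control mean, in both duplicate plates and the primary screen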;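 further: HEK293 cells carrying mu-opioid receptor only with no TRPC4 channel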)
# Details: HEK293 mu-opioid receptor cells, Fluo-4 calcium flux, at 10 µM, compound added before EC20 DAMGO stimulus; hits give high values
SMILES,activation,outcome
O=C1/C(=C\c2cc(Cl)c(O)c(Cl)c2)SC(=S)N1Cc1ccccc1,3240% (active),
COc1ccc(C(=O)NC(=S)NNC(=O)c2c(-c3ccccc3)noc2C)cc1,,inactive
O=C(c1sc2ccccc2c1Cl)N(Cc1ccco1)C1CCS(=O)(=O)C1 (stereo not given),,inactive
Cc1cc(-c2ccc(C)c(S(=O)(=O)NCCCN(Cc3ccccc3)C(C)C)c2)on1,,inactive
CCc1nc(NCCc2ccccn2)c2nnn(Cc3ccccc3F)c2n1,,inactive
CN(C)CCCN(C(=O)c1ccc(S(=O)(=O)N2CCCc3ccccc32)cc1)c1nc2ccc(F)cc2s1,,inactive
CSCCC(NS(=O)(=O)c1ccc2c(c1)c(=O)n(C)c(=O)n2C)C(=O)NC1CCN(Cc2ccccc2)CC1 (stereo not given),,inactive
CCC1(c2ccc(F)cc2)NC(=O)N(CC(=O)c2cc(C)n(C3CC3)c2C)C1=O (stereo not given),,inactive
CN(C)CCCN(C(=O)c1ccc(C(=O)c2ccccc2)cc1)c1nc2ccc(F)cc2s1,,inactive
Cc1ccc(-n2cc(CNCC3CC(=O)N(C4CC4)C3)c(-c3cccc(C)c3)n2)cc1 (stereo not given),,inactive
CC1CCCN(CCCNC(=O)c2ccc3c(c2)N(Cc2ccccc2F)C(=O)c2ccccc2S3(=O)=O)C1 (stereo not given),,inactive
Cc1nc(/N=C(\N)NC(=O)NC2CCCCC2)nc2ccccc12,,inactive
COc1ccc(C(CNC(=O)c2cccc(NS(=O)(=O)c3ccc(C)c(F)c3)c2)N(C)C)cc1 (stereo not given),,inactive
CCN1CCN(c2ccc(S(=O)(=O)N3CCCCC3)cc2NC(=O)COc2ccccc2)CC1,,inactive
CCCN(CCC)CCCNC(=O)C1CCN(S(=O)(=O)c2cccc3nsnc23)CC1,,inactive
c1ccc(Nc2nc(Nc3ccccc3)nc(N3CCNCC3)n2)cc1,,inactive
CN(C)C(CNc1ncnc2sc3c(c12)CCCC3)c1ccco1 (stereo not given),,inactive
CC(=O)Nc1ccc(CN2CCCC(C(=O)c3cccc(C(F)(F)F)c3)C2)cc1 (stereo not given),,inactive
NCCCn1c(C(=O)c2cc(Cl)c(N)c(Cl)c2)c2ccccc2[n+]1[O-],,inactive
CCN1CCN(c2c(Cl)cccc2NC(=O)c2ccc3nsnc3c2)CC1,,inactive

SMILES,activation,outcome
COc1ccc(-c2cc(C(=O)NCC(c3ccccc3)N(C)C)c3ccccc3n2)cc1OC (stereo not given),,inactive
O=C(c1sc2ccccc2c1Cl)N(Cc1cccs1)C1CCS(=O)(=O)C1 (stereo not given),,inactive
O=S(=O)(c1ccccc1)c1nnn2c1nc(NC1CCN(Cc3ccccc3)CC1)c1cc(Cl)ccc12,,inactive
CCCc1c(O)nc(SCCN(CCC)CCC)[nH]c1=O,,inactive
O=C(CCc1ccccc1)NNC(=S)NC(=O)c1ccc(Cl)cc1,,inactive
CCCCN(C)CCCNC(=O)CN1N=C(c2ccc(Cl)cc2)CCC1=O,,inactive
CC1(C)CC(=O)c2cc(C(=O)NCc3ccco3)c(=O)n(-c3ccc(Cl)cc3)c2C1,,inactive
CCOC(=O)C1CCCN(C(c2ccccn2)c2c(C)[nH]c3ccccc23)C1 (stereo not given),,inactive
O=C(Nc1nnc(-c2ccccc2Cl)o1)c1nc2ccccc2s1,,inactive
CCCCC(c1nnnn1CC1CCCO1)N1CCN(c2nc3ccccc3s2)CC1 (stereo not given),,inactive
c1ccc2c(c1)CCN(c1ncnc3c1[nH]c1ccccc13)C2,,inactive
COc1ccc(C(CNCC(=O)Nc2ccccc2F)N(C)C)cc1 (stereo not given),,inactive
O=S(=O)(c1ccc(Cl)cc1)N1CCN2CCCC2C1 (stereo not given),,inactive
COc1cc(OC)c(CN2CCC(Cc3ccccc3)CC2)cc1Br,,inactive
CCOC(=O)C1(CCOc2ccccc2)CCN(Cc2ccc(NC(C)=O)cc2)CC1,,inactive
O=C(C1CCCN(Cc2ccccc2)C1)N1CCc2ccccc2C1 (stereo not given),,inactive
Cc1csc2c(N3CCN(C(=S)Nc4ccc(F)cc4F)CC3)ncnc12,,inactive
Cc1ccc(C2(O)CN(c3ccccc3C)C3=[N+]2CCS3)cc1 (stereo not given),,inactive
CCn1cc(CN2CCCC(C(=O)Nc3ccc(-c4nc5ccccc5[nH]4)cc3)C2)c(C)n1 (stereo not given),,inactive
CN(C)C(CNC(=S)Nc1cccc(Cl)c1)c1cccnc1 (stereo not given),,inactive
